Measured values taken from PubChem BioAssay (EPA / NIEHS).
Results filed as inconclusive are left out. A structure can be active in one record and inactive in another. Activity calls are given as the source filed them. Rule for the calls, unless noted: active = hit-call score of the fitted dose curve at least 0.9, where 1 is the maximum; inactive = score below 0.9.

Assays:
[1] = read-out: Interleukin-8 (IL8), CXCL8 (gene 3576); test: BSK_3C_IL8: BioMAP Diversity Plus: 3C Assay for Interleukin-8 (IL8) Biomarker Activity (AID 2283020); conditions: primary human endothelial cells (HUVEC); actives raise or lower the signal
In short: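 ELISA read-out of IL-8 from human umbilical vein endothelium, measured 24 h after chemical dosing. Activity is expressed relative to DMSO negative control, with both increases and decreases fitted.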

[2] = read-out: Monokine induced gamma interferon (MIG), CXCL9 (gene 4283); test: BSK_3C_MIG: BioMAP Diversity Plus: 3C Assay for Monokine induced gamma interferon (MIG) Biomarker Activity (AID 2283021); conditions: primary human endothelial cells (HUVEC); actives raise or lower the signal
In short: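 Read-out is ELISA detection of MIG on human umbilical vein endothelial cells, taken 24 h after dosing. Gain or loss of signal was scored relative to DMSO controls using bidirectional curve fitting.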

[3] = target: human Vitamin D Receptor (VDR), VDR (gene 7421) (UniProt P11473); test: ATG_VDR_TRANS: Attagene TRANS-FACTORIAL HepG2 Assay for human Vitamin D Receptor (VDR) (AID 2283022; active = hit-call score of the fitted dose curve at least 0.9, where 1 is the maximum)
Sequence of human Vitamin D Receptor (VDR), VDR (gene 7421) (P11473 whole entry, looked up, the tested form may be a part): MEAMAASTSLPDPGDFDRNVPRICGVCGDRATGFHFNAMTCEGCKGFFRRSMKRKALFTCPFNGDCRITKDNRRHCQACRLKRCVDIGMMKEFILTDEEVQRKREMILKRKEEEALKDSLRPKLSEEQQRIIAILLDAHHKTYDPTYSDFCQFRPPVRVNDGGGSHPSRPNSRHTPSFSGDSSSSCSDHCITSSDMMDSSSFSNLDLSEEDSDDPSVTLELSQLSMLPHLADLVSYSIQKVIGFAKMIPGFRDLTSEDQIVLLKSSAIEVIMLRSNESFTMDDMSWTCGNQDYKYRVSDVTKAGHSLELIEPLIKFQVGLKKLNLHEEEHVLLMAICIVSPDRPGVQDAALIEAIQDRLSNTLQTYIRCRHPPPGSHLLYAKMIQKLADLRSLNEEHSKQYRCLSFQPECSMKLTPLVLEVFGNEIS
In short: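 Steps: transfect HepG2 with GAL4-UAS-driven reporter constructs; dose compounds 24 h; isolate RNA, reverse-transcribe, PCR-amplify with 6-FAM-labelled primer extension and HpaI digestion; quantify fragments by capillary electrophoresis relative to DMSO.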

[4] = BSK_3C_SRB: Viability Assessment in the BioMAP Diversity Plus: 3C Assay (AID 2283023); conditions: primary human endothelial cells (HUVEC);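 note: fitted both ways against DMSO so a hit may be signal rise or drop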
In short: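 Absorbance at 560 nm of sulforhodamine B-stained (0.1%) total protein served as a cytotoxicity readout in human umbilical vein endothelial cells, 24 h after chemical treatment. Signal was fitted bidirectionally relative to DMSO.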

[5] = read-out: Matrix Metallopeptidase 1 (MMP1), MMP1 (gene 4312); test: BSK_BE3C_MMP1: BioMAP Diversity Plus: BE3C Assay for Matrix Metallopeptidase 1 (MMP1) Biomarker Activity (AID 2283024); conditions: primary human bronchial epithelial cells; actives raise or lower the signal
In short: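 Human bronchial epithelial cells (BE3C system) exposed to compound for 24 h; MMP1 then quantified by ELISA. Activity was fitted in both directions relative to DMSO.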

[6] = BSK_3C_Vis: BioMAP Diversity Plus: 3C Assay for Morphology Visualization (AID 2283025); conditions: primary human endothelial cells (HUVEC);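 note: fitted both ways so gain or loss versus DMSO counts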
In short: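 Chemicals were added to primary human umbilical vein endothelium, cells were incubated 24 h, and morphology was then visualized by light microscopy. Gain or loss of signal was fitted bidirectionally relative to DMSO.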

[7] = read-out: Pselectin, SELP (gene 6403); test: BSK_4H_Pselectin: BioMAP Diversity Plus: 4H Assay for Pselectin Biomarker Activity (AID 2283026); conditions: primary human endothelial cells (HUVEC); actives raise or lower the signal
In short: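 ELISA read-out of P-selectin on human umbilical vein endothelium after 24 h of dosing. Values derive from bidirectional fitting relative to DMSO. Parallel SRB protein staining flagged overt cytotoxicity.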

[8] = BSK_4H_SRB: Viability Assessment in the BioMAP Diversity Plus: 4H Assay (AID 2283027); conditions: primary human endothelial cells (HUVEC);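 note: cells exposed to compound for 24 h before staining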
In short: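 Human umbilical vein endothelial cells, 24 h after chemical dosing; total protein measured by 0.1% sulforhodamine B staining after 10% TCA fixation, read at 560 nm. Bidirectional fitting against DMSO.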

[9] = BSK_BE3C_SRB: Viability Assessment in the BioMAP Diversity Plus: BE3C Assay (AID 2283028); conditions: primary human bronchial epithelial cells
In short: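 Cells (human bronchial epithelial, primary) are treated with chemicals, and after 24 h the parallel cultures are fixed in 10% TCA. These are then stained with 0.1% SRB and read at 560 nm. Gain or loss of signal is fitted relative to DMSO.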

[10] = read-out: Thrombomodulin, THBD (gene 7056); test: BSK_3C_Thrombomodulin: BioMAP Diversity Plus: 3C Assay for Thrombomodulin Biomarker Activity (AID 2283029); conditions: primary human endothelial cells (HUVEC); actives raise or lower the signal
In short: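 Read-out is ELISA of thrombomodulin on human umbilical vein endothelium 24 h after chemical dosing. Gain or loss of signal is scored relative to DMSO. Overt cytotoxicity is checked in parallel cultures by sulforhodamine B staining.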

[11] = read-out: Urokinase-type plasminogen activator receptor (uPAR), PLAUR (gene 5329); test: BSK_4H_uPAR: BioMAP Diversity Plus: 4H Assay for Urokinase-type plasminogen activator receptor (uPAR) Biomarker Activity (AID 2283030); conditions: primary human endothelial cells (HUVEC); actives raise or lower the signal
In short: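 Cell-surface uPAR ELISA signal, measured 24 h after dosing human umbilical vein endothelial cells, was analyzed with bidirectional fitting relative to DMSO. Parallel SRB staining of total protein tracked overt cytotoxicity.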

[12] = read-out: Vascular endothelial growth factor receptor 2 (Homo sapiens) (UniProt P35968); test: BSK_4H_VEGFRII: BioMAP Diversity Plus: 4H Assay for Vascular endothelial growth factor receptor 2 (VEGFR2) Biomarker Activity (AID 2283031); conditions: primary human endothelial cells (HUVEC); actives raise or lower the signal
In short: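 ELISA read-out of VEGFRII in primary human umbilical vein endothelium, taken 24 h after chemical treatment. Responses are expressed relative to DMSO, with bidirectional fitting.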

[13] = read-out: Human Leukocyte Antigen - DR isotype (HLADR), HLA-DRA (gene 3122); test: BSK_BE3C_HLADR: BioMAP Diversity Plus: BE3C Assay for Human Leukocyte Antigen - DR isotype (HLADR) Biomarker Activity (AID 2283032); conditions: primary human bronchial epithelial cells; actives raise or lower the signal
In short: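 ELISA read-out of HLA-DR on human lung bronchial epithelial primary cells, measured 24 h post-dosing. Both increases and decreases were scored relative to DMSO vehicle.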

[14] = read-out: Vascular cell adhesion molecule 1 (VCAM1), VCAM1 (gene 7412); test: BSK_4H_VCAM1: BioMAP Diversity Plus: 4H Assay for Vascular cell adhesion molecule 1 (VCAM1) Biomarker Activity (AID 2283033); conditions: primary human endothelial cells (HUVEC); actives raise or lower the signal;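 note: cell-surface VCAM-1 protein measured by ELISA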
In short: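 ELISA read-out of VCAM-1 on human umbilical vein endothelium 24 hours after chemical dosing; gain or loss of signal was fitted relative to DMSO, with sulforhodamine B staining of parallel cultures flagging overt cytotoxicity.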

[15] = read-out: Interferon-gamma inducible Protein 10 (IP10), CXCL10 (gene 3627); test: BSK_BE3C_IP10: BioMAP Diversity Plus: BE3C Assay for Interferon-gamma inducible Protein 10 (IP10) Biomarker Activity (AID 2283034); conditions: primary human bronchial epithelial cells; actives raise or lower the signal
In short: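 Chemical is dosed onto human lung bronchial epithelial primary cells, cultures are incubated 24 h, and IP-10 is then quantified by ELISA. Gain or loss of signal is fitted in both directions relative to DMSO.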

[16] = read-out: Monokine induced gamma interferon (MIG), CXCL9 (gene 4283); test: BSK_BE3C_MIG: BioMAP Diversity Plus: BE3C Assay for Monokine induced gamma interferon (MIG) Biomarker Activity (AID 2283035); conditions: primary human bronchial epithelial cells; actives raise or lower the signal;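 note: MIG protein measured by ELISA in BE3C cultures after 24 h of dosing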
In short: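 Primary human bronchial epithelial cells treated for 24 h; MIG levels measured by ELISA, fitted bidirectionally versus DMSO. Parallel SRB total-protein staining assessed cytotoxicity.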

[17] = read-out: Transforming growth factor beta 1 (TGFb1), TGFB1 (gene 7040); test: BSK_BE3C_TGFb1: BioMAP Diversity Plus: BE3C Assay for Transforming growth factor beta 1 (TGFb1) Biomarker Activity (AID 2283036;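 note: TGF-b1 protein level measured by ELISA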); conditions: primary human bronchial epithelial cells; actives raise or lower the signal
In short: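 Primary human lung bronchial epithelial cells; compound exposure 24 h; TGF-b1 by ELISA; bidirectional fit, DMSO baseline. Parallel SRB total-protein staining for cytotoxicity.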

[18] = read-out: Plasminogen activator inhibitor-1 (PAI1), SERPINE1 (gene 5054); test: BSK_BE3C_PAI1: BioMAP Diversity Plus: BE3C Assay for Plasminogen activator inhibitor-1 (PAI1) Biomarker Activity (AID 2283037); conditions: primary human bronchial epithelial cells; actives raise or lower the signal
In short: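 Primary human lung bronchial epithelial cells; chemical dosing; 24 h; PAI-1 measured by ELISA; bidirectional fit referenced to DMSO as negative control.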

[19] = read-out: urokinase plasminogen activator (uPA), PLAU (gene 5328); test: BSK_BE3C_uPA: BioMAP Diversity Plus: BE3C Assay for urokinase plasminogen activator (uPA) Biomarker Activity (AID 2283038); conditions: primary human bronchial epithelial cells; actives raise or lower the signal;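 note: uPA protein level quantified by ELISA in cell cultures; uPA read one day after compound addition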
In short: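 Bronchial epithelial cells (human, primary); chemical 24 h; uPA by ELISA; bidirectional fit vs DMSO. SRB (0.1%, after 10% TCA fixation, 560 nm) in parallel cultures for cytotoxicity.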

[20] = read-out: Urokinase-type plasminogen activator receptor (uPAR), PLAUR (gene 5329); test: BSK_BE3C_uPAR: BioMAP Diversity Plus: BE3C Assay for Urokinase-type plasminogen activator receptor (uPAR) Biomarker Activity (AID 2283039); conditions: primary human bronchial epithelial cells; actives raise or lower the signal;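 note: cells exposed to compound for one day before measurement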
In short: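 Human bronchial epithelial primary cells; chemical exposure 24 h; uPAR by ELISA; bidirectional fit vs DMSO control.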

Measured: AC50

CCCc1ccccc1
inactive: all assays above

OCCNCCO
not listed: [3]
inactive: all other assays above

OC(CCl)CCl
inactive: all assays above

NCC(F)(F)C(F)(F)C(F)(F)C(F)(F)F
active: [10] 5.95 µM
inactive: [1] | [2] | [3] | [4] | [5] | [7] | [8] | [9] | [10] | [11] | [12] | [13] | [14] | [15] | [16] | [18] | [19] | [20]

Cc1ncc([C@@H](CCCCCCc2ccc3c(n2)NCCC3)CC(=O)O)cn1
active: [1] 1.02 µM | [11] 3.97 µM
inactive: all other assays above

COS(C)(=O)=O
inactive: all assays above
